Data reported in PubChem BioAssay (Tox21).
Several values for one entry are separate records, joined by “and”; a condition that tells them apart may be missing. Equal values may be shown once. Inconclusive results are not listed. A number with no mark means an inactive call. Activity calls are given as the source filed them. The call rests on the fitted dose curve; in most records, active means well fitted curve in the direction sought with a large enough effect in the repeat runs; inconclusive means weak or mixed curves; inactive means no such curve, though single readings can be large; an effect the other way counts as inactive or inconclusive.

Columns and labels:
[1] = molecular target: Nuclear receptor subfamily 1 group I member 2 (Homo sapiens) (UniProt O75469); experiment: Human pregnane X receptor (PXR) small molecule agonists, qHTS assay (AID 1346982); further: nearly all actives have a fitted effect of over 35% in size; further: potency means the concentration at half of the fitted maximal effect
In short: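 After plating in 5% charcoal-stripped FBS and a 5 hr rest, PXR-Luc HepG2 cells received compounds in DMSO. Following 24 hr at 37 C, ONE-Glo was added and light output read.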

[2] = molecular target: Cytochrome P450 2C19 (Homo sapiens) (UniProt P33261); experiment: Cytochrome P450 Family 2 Subfamily C Member 19 (CYP2C19) small molecule antagonists: luciferase reporter qHTS assay (AID 1671197); further: nearly all actives have a fitted effect of over 65% in size; further: potency means the concentration at half of the fitted maximal effect
In short: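 Compounds were tested on CYP2C19 activity via proluciferin conversion to luciferin. The 37C, 1 h reaction followed NADPH addition; detection reagent stopped it.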

[3] = molecular target: Cytochrome P450 2C9 (Homo sapiens) (UniProt P11712); experiment: Cytochrome P450 Family 2 Subfamily C Member 9 (CYP2C9) small molecule antagonists: luciferase reporter qHTS assay (AID 1671198); further: nearly all actives have a fitted effect of over 50% in size; further: potency means the concentration at half of the fitted maximal effect
In short: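 CYP2C9 activity was measured with a P450-Glo proluciferin substrate. Enzyme–substrate mix was held with compound for 10 min at room temperature, then NADPH regeneration solution was added for 1 h at 37C. Luciferin product was read as luminescence.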

[4] = molecular target: Cytochrome P450 1A2 (Homo sapiens) (UniProt P05177); experiment: Cytochrome P450 Family 1 Subfamily A Member 2 (CYP1A2) small molecule antagonists: luciferase reporter qHTS assay (AID 1671199); further: nearly all actives have a fitted effect of over 50% in size; further: potency means the concentration at half of the fitted maximal effect
In short: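 Quantitative high-throughput format using the P450-Glo CYP1A2 system. Reaction initiated by NADPH regeneration solution, 1 h at room temperature, then stopped with detection reagent; luminescence measured 20 min later.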

[5] = molecular target: Voltage-gated inwardly rectifying potassium channel KCNH2 (Homo sapiens) (UniProt Q12809); experiment: Human Ether-a-go-go-Related Gene (hERG) channel small molecule antagonists: fluorescence cell-based qHTS assay (AID 1671200);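 further: hERG-expressing U2OS cells given a thallium stimulus after FluxOR II dye loading; series mostly up to about 77 µM; nearly all actives have a fitted effect of over 50% in size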
In short: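 Measured: Tl+ flux via fluorescence (480/540 nm) in hERG-expressing U2OS cells after 1 h dye loading at room temperature.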

[6] = molecular target: Cytochrome P450 3A4 (Homo sapiens) (UniProt P08684); experiment: Cytochrome P450 Family 3 Subfamily A Member 4 (CYP3A4) small molecule antagonists: luciferase reporter qHTS assay (AID 1671201); further: series mostly up to about 120 µM; nearly all actives have a fitted effect of over 50% in size
In short: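 Setup: enzyme-substrate mix, compound pin transfer, 10 min RT. Reaction: NADPH regeneration solution, 1 h RT. Readout: detection reagent stops turnover, luminescence measured after 20 min, expressed in relative luminescence units.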

[7] = molecular target: Cytochrome P450 2D6 (Homo sapiens) (UniProt P10635); experiment: Cytochrome P450 Family 2 Subfamily D Member 6 (CYP2D6) small molecule antagonists: luciferase reporter qHTS assay (AID 1671196)
In short: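 Quantitative HTS of Tox21 chemicals against CYP2D6 using a luminescent proluciferin substrate. After NADPH addition, 1 h room-temperature reaction; luminescence recorded 20 min post detection reagent.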

[8] = molecular target: Nuclear receptor subfamily 1 group I member 2 (Rattus norvegicus) (UniProt Q9R1A7); experiment: Rat pregnane X receptor (rPXR) activation by small molecules, qHTS assay (AID 1346983); conditions: rPXR luciferase reporter cells, One-Glo luminescence, 24 h; max activation: active compounds read high; further: nearly all actives have a fitted effect of over 20% in size
In short: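 Cell-based rPXR luciferase reporter assay, 2,000 cells per well, rested 5hr at 37 C before compound addition in DMSO, then 24 hr at 37 C. One-Glo reagent was added and luminescence read after 30 min at room temperature.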

[9] = molecular target: Nuclear receptor subfamily 1 group I member 2 (Homo sapiens) (UniProt O75469); experiment: CYP3A4 induction through human pregnane X receptor (PXR) by small molecules, qHTS assay (AID 1346984); further: nearly all actives have a fitted effect of over 40% in size; further: potency means the concentration at half of the fitted maximal effect
In short: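 Human PXR activation is tracked via CYP3A4 promoter-luciferase in DPX-2 (HepG2) cells. Compounds treat cells for 24hr at 37C, and luminescence is read after One-Glo.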
On the % scale 0 is the no-effect control and ±100 the full control effect.

Sequence of Nuclear receptor subfamily 1 group I member 2 (Rattus norvegicus) (Q9R1A7 whole entry, looked up): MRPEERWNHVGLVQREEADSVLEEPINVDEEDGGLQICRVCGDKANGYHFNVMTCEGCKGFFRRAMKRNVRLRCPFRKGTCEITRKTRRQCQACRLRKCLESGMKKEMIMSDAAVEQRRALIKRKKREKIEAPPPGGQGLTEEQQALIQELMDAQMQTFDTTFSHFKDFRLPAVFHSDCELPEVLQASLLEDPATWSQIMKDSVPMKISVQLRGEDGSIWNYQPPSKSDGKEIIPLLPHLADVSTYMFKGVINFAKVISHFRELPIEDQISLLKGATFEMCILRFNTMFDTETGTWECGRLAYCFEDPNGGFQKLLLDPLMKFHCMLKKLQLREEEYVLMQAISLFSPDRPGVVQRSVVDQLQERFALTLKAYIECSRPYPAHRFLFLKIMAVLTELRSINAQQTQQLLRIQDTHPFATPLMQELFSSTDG
Sequence of Nuclear receptor subfamily 1 group I member 2 (Homo sapiens) (O75469 whole entry, looked up): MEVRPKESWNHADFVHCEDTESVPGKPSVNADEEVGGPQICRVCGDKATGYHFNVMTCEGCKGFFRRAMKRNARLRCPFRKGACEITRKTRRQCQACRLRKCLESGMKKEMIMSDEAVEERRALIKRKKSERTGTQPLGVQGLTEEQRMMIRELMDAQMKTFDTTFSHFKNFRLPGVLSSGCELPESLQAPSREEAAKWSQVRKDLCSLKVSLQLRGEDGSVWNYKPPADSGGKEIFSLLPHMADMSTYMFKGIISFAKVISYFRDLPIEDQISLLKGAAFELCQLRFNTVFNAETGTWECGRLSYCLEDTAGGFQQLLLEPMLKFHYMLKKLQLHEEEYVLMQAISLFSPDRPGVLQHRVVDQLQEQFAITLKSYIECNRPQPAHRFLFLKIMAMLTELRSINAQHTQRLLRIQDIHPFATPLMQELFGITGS
Sequence of Cytochrome P450 2C19 (Homo sapiens) (P33261 whole entry, looked up): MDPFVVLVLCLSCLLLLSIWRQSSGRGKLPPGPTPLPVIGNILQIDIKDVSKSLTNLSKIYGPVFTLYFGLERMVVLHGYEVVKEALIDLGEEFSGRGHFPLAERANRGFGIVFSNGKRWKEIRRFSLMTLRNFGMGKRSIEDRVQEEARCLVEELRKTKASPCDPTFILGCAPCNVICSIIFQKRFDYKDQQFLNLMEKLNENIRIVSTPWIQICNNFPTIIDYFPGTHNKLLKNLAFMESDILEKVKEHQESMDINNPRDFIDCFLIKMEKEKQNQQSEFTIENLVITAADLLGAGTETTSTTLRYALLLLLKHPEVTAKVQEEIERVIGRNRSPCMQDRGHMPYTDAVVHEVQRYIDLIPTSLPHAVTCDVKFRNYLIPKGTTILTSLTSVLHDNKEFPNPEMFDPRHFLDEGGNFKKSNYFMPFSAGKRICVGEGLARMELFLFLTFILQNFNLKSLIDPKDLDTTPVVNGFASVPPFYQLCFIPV
Sequence of Cytochrome P450 1A2 (Homo sapiens) (P05177 whole entry, looked up): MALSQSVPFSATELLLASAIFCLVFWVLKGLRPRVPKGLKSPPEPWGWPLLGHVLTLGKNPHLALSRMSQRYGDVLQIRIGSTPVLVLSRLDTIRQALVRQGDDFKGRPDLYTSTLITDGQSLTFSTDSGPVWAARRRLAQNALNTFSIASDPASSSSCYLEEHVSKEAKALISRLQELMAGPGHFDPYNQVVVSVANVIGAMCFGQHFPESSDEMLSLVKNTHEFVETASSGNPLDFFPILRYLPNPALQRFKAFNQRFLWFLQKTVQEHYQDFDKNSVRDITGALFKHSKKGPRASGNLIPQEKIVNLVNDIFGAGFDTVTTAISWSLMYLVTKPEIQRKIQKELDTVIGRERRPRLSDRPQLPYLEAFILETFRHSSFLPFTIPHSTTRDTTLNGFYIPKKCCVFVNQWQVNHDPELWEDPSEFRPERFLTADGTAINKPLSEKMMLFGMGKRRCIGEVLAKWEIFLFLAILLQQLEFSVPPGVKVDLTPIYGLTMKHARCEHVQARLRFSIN
Sequence of Cytochrome P450 2C9 (Homo sapiens) (P11712 whole entry, looked up): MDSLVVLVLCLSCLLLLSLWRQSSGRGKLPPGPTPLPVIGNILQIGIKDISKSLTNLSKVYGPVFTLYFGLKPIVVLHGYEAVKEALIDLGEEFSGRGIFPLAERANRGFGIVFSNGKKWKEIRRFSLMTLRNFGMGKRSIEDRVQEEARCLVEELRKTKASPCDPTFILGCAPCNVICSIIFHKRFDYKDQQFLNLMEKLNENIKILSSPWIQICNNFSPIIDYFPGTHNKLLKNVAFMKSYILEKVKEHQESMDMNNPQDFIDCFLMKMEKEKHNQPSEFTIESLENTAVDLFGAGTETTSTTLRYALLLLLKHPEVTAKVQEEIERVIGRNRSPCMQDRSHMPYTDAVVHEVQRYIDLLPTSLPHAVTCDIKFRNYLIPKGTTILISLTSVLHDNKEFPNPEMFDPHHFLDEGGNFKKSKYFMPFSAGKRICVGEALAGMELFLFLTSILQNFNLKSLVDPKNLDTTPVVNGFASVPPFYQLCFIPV
Sequence of Voltage-gated inwardly rectifying potassium channel KCNH2 (Homo sapiens) (Q12809 whole entry, looked up): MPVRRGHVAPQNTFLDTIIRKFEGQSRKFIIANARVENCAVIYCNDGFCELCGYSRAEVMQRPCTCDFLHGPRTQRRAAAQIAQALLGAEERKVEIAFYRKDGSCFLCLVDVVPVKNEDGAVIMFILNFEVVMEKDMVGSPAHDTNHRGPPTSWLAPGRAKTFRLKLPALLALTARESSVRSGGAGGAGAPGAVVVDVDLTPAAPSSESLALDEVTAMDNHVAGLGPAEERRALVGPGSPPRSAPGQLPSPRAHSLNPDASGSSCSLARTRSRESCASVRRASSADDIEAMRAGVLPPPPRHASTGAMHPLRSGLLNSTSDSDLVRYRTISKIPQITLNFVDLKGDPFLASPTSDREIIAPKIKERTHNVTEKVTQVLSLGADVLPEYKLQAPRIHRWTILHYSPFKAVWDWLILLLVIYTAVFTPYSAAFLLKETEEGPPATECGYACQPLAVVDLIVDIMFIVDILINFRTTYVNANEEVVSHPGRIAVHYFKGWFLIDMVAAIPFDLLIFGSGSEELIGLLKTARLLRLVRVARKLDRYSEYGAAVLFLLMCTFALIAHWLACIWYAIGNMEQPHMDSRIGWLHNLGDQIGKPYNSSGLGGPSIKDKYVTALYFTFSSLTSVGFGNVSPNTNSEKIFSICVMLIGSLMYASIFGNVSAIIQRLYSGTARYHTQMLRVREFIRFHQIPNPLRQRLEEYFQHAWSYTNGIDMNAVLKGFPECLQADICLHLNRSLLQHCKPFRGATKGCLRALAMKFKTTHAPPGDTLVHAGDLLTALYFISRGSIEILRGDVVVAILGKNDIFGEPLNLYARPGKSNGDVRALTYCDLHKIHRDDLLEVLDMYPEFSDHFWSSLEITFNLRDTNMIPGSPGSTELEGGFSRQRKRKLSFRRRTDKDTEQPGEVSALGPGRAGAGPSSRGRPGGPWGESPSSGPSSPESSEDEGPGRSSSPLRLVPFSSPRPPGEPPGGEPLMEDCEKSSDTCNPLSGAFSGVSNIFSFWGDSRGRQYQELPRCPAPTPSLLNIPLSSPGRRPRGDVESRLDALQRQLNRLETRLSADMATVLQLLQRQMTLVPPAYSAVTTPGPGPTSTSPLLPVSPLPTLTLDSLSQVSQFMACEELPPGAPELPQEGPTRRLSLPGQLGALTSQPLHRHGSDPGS
Sequence of Cytochrome P450 2D6 (Homo sapiens) (P10635 whole entry, looked up): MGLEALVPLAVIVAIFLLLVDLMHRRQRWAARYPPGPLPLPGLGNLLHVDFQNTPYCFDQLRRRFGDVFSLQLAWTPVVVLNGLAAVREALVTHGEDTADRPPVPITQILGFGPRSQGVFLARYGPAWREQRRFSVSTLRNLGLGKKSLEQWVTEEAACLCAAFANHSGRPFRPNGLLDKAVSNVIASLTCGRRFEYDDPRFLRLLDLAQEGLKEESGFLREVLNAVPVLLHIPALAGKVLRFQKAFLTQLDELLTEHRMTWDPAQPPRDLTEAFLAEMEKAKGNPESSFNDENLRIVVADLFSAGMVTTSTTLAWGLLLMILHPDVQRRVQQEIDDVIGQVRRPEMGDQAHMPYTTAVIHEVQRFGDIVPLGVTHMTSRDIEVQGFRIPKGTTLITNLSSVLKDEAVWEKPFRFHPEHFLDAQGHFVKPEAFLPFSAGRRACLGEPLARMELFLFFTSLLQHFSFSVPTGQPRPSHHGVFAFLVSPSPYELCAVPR
Sequence of Cytochrome P450 3A4 (Homo sapiens) (P08684 whole entry, looked up): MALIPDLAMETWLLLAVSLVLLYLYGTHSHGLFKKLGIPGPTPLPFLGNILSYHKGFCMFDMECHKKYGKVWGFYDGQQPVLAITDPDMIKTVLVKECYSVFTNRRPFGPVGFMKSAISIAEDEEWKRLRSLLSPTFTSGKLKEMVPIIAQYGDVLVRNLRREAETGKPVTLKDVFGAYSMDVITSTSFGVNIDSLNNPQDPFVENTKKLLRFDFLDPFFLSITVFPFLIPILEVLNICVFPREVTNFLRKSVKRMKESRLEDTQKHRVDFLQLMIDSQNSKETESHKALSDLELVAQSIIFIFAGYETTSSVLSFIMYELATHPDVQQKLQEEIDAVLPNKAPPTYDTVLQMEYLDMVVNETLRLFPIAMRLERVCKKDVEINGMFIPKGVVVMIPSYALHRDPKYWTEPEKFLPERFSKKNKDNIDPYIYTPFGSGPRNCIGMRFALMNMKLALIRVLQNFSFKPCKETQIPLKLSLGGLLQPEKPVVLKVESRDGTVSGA

## ClC(c1ccccc1)(c1ccccc1)c1ccccc1
[1]
  Potency: 9.69 µM (active)
[2]
  Potency: 0.224 µM (active)
[3]
  Potency: 1.59 µM (active)
[4]
  Potency: inactive
[5]
  Potency: inactive
[6]
  Potency: inactive

## O=C(Cl)c1ccc(Cl)cc1Cl
[1]
  Potency: inactive
[7]
  Potency: inactive
[4]
  Potency: 63.3 µM (active)
[5]
  Potency: inactive

## CCN(CC)c1ccc(N=Nc2ccccc2)cc1
[1]
  Potency: 1.37 µM (active)
[2]
  Potency: 20 µM (active)
[3]
  Potency: 10 µM (active)
[4]
  Potency: 11.2 µM (active)
[5]
  Potency: inactive

## CCC1(C)C(=O)N(Cl)C(=O)N1Cl (stereo not given)
[1]
  Potency: inactive
[2]
  Potency: inactive
[3]
  Potency: inactive
[4]
  Potency: inactive
[5]
  Potency: inactive
[6]
  Potency: inactive

## CCc1cccc(C)c1N(C(=O)CS(=O)(=O)O)C(C)COC (stereo not given)
[1]
  Potency: inactive
[7]
  Potency: inactive
[4]
  Potency: inactive
[5]
  Potency: inactive

## CC(C)(C)c1ccc(OC2CCCCC2O)cc1 (stereo not given)
[1]
  Potency: 27.3 µM (active)
[2]
  Potency: 31.7 µM (active)
[3]
  Potency: 35.6 µM (active)
[4]
  Potency: 35.6 µM (active)
[5]
  Potency: inactive

## COc1cc(OC)nc(NC(=O)NS(=O)(=O)Nc2ccccc2C(=O)N(C)C)n1
[1]
  Potency: 43.3 µM (active)
[2]
  Potency: 39.9 µM (active)
[3]
  Potency: 31.7 µM (active)
[4]
  Potency: 63.3 µM (active)
[5]
  Potency: inactive

## O=C1C2CC3CC1CC(O)(C3)C2
[8]
  max activation: -3.68%
[9]
  Potency: inactive

## C[C@@H]1C(=O)NC2=Nc3cccc(Cl)c3CN21
[8]
  max activation: 3.73%
[9]
  Potency: inactive

## CCCCCCCCCCCCCCCCCCOCC(COP(=O)([O-])OCC[N+](C)(C)C)OC (stereo not given)
[8]
  max activation: -1.53%
[9]
  Potency: inactive

## CN(C)CCc1c[nH]c2ccc(Cn3cncn3)cc12
[8]
  max activation: -1.87%
[9]
  Potency: inactive

## COc1cc(NS(C)(=O)=O)ccc1Nc1c2ccccc2nc2ccccc12
[8]
  max activation: -19%
[9]
  Potency: inactive

## O=P(O)(O)CP(=O)(O)O
[8]
  max activation: -0.378%
[9]
  Potency: inactive

## CN(C)CCC(O)(c1ccccc1)c1ccccc1Cl (stereo not given)
[8]
  max activation: 2.06%
[9]
  Potency: 12.6 µM (active)

## CO/N=C(\C(=O)N[C@@H]1C(=O)N2C(C(=O)[O-])=C(C[n+]3cccc4c3CCC4)CS[C@H]12)c1csc(N)n1
[8]
  max activation: -2.77%
[9]
  Potency: inactive

## O=C1c2ccccc2CN2C(=O)c3ccccc3CN12
[8]
  max activation: -1.83%
[9]
  Potency: inactive

## CNCC(=O)N[C@@H](CCCN=C(N)N)C(=O)N[C@H](C(=O)N[C@@H](Cc1ccc(O)cc1)C(=O)N[C@H](C(=O)N[C@@H](Cc1cnc[nH]1)C(=O)N1CCC[C@H]1C(=O)N[C@@H](C)C(=O)O)C(C)C)C(C)C
[8]
  max activation: -0.307%
[9]
  Potency: inactive

## CC[C@H]1OC(=O)C[C@@H](O)[C@H](C)[C@@H](O[C@@H]2O[C@H](C)[C@@H](O[C@H]3C[C@@](C)(O)[C@@H](O)[C@H](C)O3)[C@H](N(C)C)[C@H]2O)[C@@H](CC=O)C[C@@H](C)C(=O)/C=C/C(C)=C/[C@@H]1CO[C@@H]1O[C@H](C)[C@@H](O)[C@@H](OC)[C@H]1OC
[8]
  max activation: 0.133%
[9]
  Potency: inactive

## CO/N=C(\C(=O)N[C@@H]1C(=O)N2C(C(=O)O)=C(C[N+]3(C)CCCC3)CS[C@H]12)c1csc(N)n1
[8]
  max activation: -0.506%
[9]
  Potency: inactive

## CC(C)CCC[C@@H](C)[C@H]1CC[C@H]2[C@@H]3CC[C@@H]4C[C@H](O)CC[C@]4(C)[C@H]3CC[C@]12C
[8]
  max activation: -7.28%
[9]
  Potency: inactive

## O=C(O)c1ccccn1
[8]
  max activation: -2.98%

## CCCCCCCCCCCCCCCC(=O)OC[C@H](COP(=O)([O-])OCC[N+](C)(C)C)OC(=O)CCCCCCCCCCCCCCC
[8]
  max activation: 0.686%
[9]
  Potency: inactive

## Cc1ncc(C[n+]2csc(CCO)c2C)c(N)n1
[8]
  max activation: -0.76%

## O=C(O)COc1ccc(C(=O)c2cccs2)c(Cl)c1Cl
[8]
  max activation: -1.39% and -4.28%
[9]
  Potency: inactive

## CCN(CC)C(=S)S
[8]
  max activation: -4.17%

## C[S+](C)CCC(N)C(=O)O (stereo not given)
[8]
  max activation: -3.19%
[9]
  Potency: inactive

## CCCCCCCCCCCCCCCC[n+]1ccccc1
[8]
  max activation: -15.5%

## COc1c(O)cc2c(c1O)[C@@H]1O[C@H](CO)[C@@H](O)[C@H](O)[C@H]1OC2=O
[8]
  max activation: -0.0644%
[9]
  Potency: inactive

## O=C(O)CCCC/C=C(\c1ccccc1)c1cccnc1
[8]
  max activation: -2.2%
[9]
  Potency: inactive

## CC/C=C\C/C=C\C/C=C\C/C=C\C/C=C\CCCC(=O)O
[8]
  max activation: -0.855%
[9]
  Potency: inactive

## O=S(=O)(O)O
[8]
  max activation: 0.359%

## COC1=C(OC)C(=O)C(C/C=C(\C)CC/C=C(\C)CC/C=C(\C)CC/C=C(\C)CC/C=C(\C)CC/C=C(\C)CC/C=C(\C)CC/C=C(\C)CC/C=C(\C)CCC=C(C)C)=C(C)C1=O
[8]
  max activation: -2.14%
[9]
  Potency: inactive

## NCCO/C=C/[C@H](N)C(=O)O
[8]
  max activation: -1.97%
[9]
  Potency: inactive

## O=c1[nH]c(=O)n([C@H]2C[C@H](O)[C@@H](CO)O2)cc1/C=C/Br
[8]
  max activation: -6.99%
[9]
  Potency: inactive

## O=C(O)c1ccccc1O
[8]
  max activation: -4.21%
